32 compounds from PubChem BioAssay (EPA / NIEHS) can be followed below.

Values joined by “and” are separate entries in the source; they are usually repeats but may differ in a detail not shown here. Equal values may be shown once. A structure can be active in one record and inactive in another. Active and inactive are the calls of the source. How the source made its calls: active means hit-call score of the fitted dose curve at least 0.9, where 1 is the maximum; inactive means score below 0.9.

Read-out in this test: TIMP metallopeptidase inhibitor 2 (TIMP2), TIMP2 (gene 7077)
As to the kind of experiment: BSK_hDFCGF_TIMP2: BioMAP Diversity Plus: hDFCGF Assay for TIMP metallopeptidase inhibitor 2 (TIMP2) Biomarker Activity (AID 2284289). The following applies: primary human foreskin fibroblasts. As to the method: BSK_hDFCGF is a cell-based, multiplexed-readout assay that uses foreskin fibroblast, a human skin primary cell, with measurements taken at 24 hours after chemical dosing in a 96-well plate.BSK_hDFCGF_TIMP2 is an assay component measured in the BSK_hDFCGF assay. It measures TIMP-2 antibody related to regulation of gene expression using ELISA technology.Data from the assay component BSK_hDFCGF_TIMP2 was analyzed at the endpoint, BSK_hDFCGF_TIMP2, in the positive analysis fitting direction relative to DMSO as the negative control and baseline of activity. Using a type of binding reporter, gain or loss-of-signal activity can be used to understand protein changes. To generalize the intended target to other relatable targets, this assay endpoint is annotated to the 'protease' intended target family, where the subfamily is 'matrix metalloproteinase'.
The levels of cell surface (or secreted, indicated by the prefix "s") biomarker endpoints were measured by ELISA. Overt cytotoxicity to cells in confluent adherent cultures (all systems other than the BT system) was assessed by measuring total protein levels using sulforhodamine B (SRB) staining in parallel cultures at the time of biomarker measurements, indicated as SRB endpoints. For proliferation assays for adherent cell types, individual cell types are cultured at sub-confluence and relative cell numbers quantified by SRB staining at time points optimized for each system (48 h: 3C and CASM3C systems; 72 h: BT and HDF3CGF systems; 96 h: SAg system). SRB was performed by staining cells with 0.1% SRB after fixation with 10% TCA and reading wells at 560 nm.Viability and proliferation of PBMC (T cells) was quantified by Alamar Blue reduction for the SAg and BT systems. For PBMC viability (referred to as PBMC Cytotoxicity within the assay endpoint names), cells were plated (75,000/well in a 96-well plate) and then chemical samples added for 1 h before addition of activators, SEB and TSST-1 (20 ng/mL final concentration each). Cells were incubated for 90 h. Then, Alamar Blue (20 uL/well) (Invitrogen, Cat DAL1100) was added for 6 h, and the plates were read with a fluorescence microplate reader at 546/580 nm (excitation/emission). For PBMC proliferation, cells were plated and activated as above but incubated for only 16 h prior to addition of Alamar Blue. Plates were read after 6 h.
Broadly, the AC50 is the concentration at which the activity in the assay is half-maximal. Turning to `FC(F)(F)C(F)(F)C(F)(F)CC1CO1` (stereo not given), the concentration at half-maximal activity (AC50) was 1.97 µM (active) and the outcome was inactive.

With `NCC(F)(F)C(F)(F)C(F)(F)C(F)(F)C(F)(F)C(F)(F)C(F)(F)C(F)(F)F`, the outcome was inactive.

Regarding `CO[Si](C)(CCC(F)(F)C(F)(F)C(F)(F)C(F)(F)C(F)(F)C(F)(F)F)OC`, the outcome was inactive.

As for `NS(=O)(=O)C(F)(F)C(F)(F)C(F)(F)C(F)(F)C(F)(F)C(F)(F)F`, the result was inactive and the half-maximal activity concentration (AC50) was 54.6 µM (active).

Consider `NC(=O)C(F)(F)C(F)(F)C(F)(F)C(F)(F)C(F)(F)C(F)(F)C(F)(F)F`, for which the result was inactive.

On to `CCN=C1C=CC(=C(c2ccc(N(CC)CC)cc2)c2ccc(N(CC)CC)cc2)c2ccccc21`, for which the AC50 is 677 nM (active) and 195 nM (active).

Turning to `C[Si](Cl)(Cl)CCC(F)(F)C(F)(F)C(F)(F)C(F)(F)C(F)(F)C(F)(F)F`, the concentration at half-maximal activity (AC50) was 0.236 µM (active) and the outcome was inactive.

Take `NC(=O)C(F)(F)C(F)(F)C(F)(F)C(F)(F)C(N)=O`: the concentration at half-maximal activity (AC50) is 0.22 µM (active) and the outcome was inactive.

As to `OCCCCC(F)(F)C(F)(F)C(F)(F)C(F)(F)F`, the outcome was inactive.

As to `O=C(F)C1(F)C(F)(F)C(F)(F)C(F)(F)C(F)(F)C1(F)F`, the result was inactive.

For `COC(F)(C(F)F)C(F)(F)F` (stereo not given), the outcome was inactive.

For `FC(F)(F)C(F)(F)C(F)(F)C(F)(F)C(F)(F)C(F)(F)CC[Si](Cl)(Cl)Cl`, the AC50 is 0.519 µM (active) and the outcome was inactive.

On to `O=C(O)CCC(F)(F)C(F)(F)C(F)(F)F`, for which the outcome was inactive.

In the case of `OCC(F)(F)C(F)(F)C(F)(F)CO`, the outcome was inactive.

For the compound `CN(C(=O)C(F)(F)C(F)(F)C(F)(F)F)[Si](C)(C)C`, the outcome was inactive.

For the compound `O=C(O)C(F)(F)C(F)(F)C(F)(F)C(=O)O`, the result was inactive.

`C=CC(=O)OCCC(F)(F)C(F)(F)C(F)(F)C(F)(F)F`: the result was inactive and the AC50 was 2.55 µM (active).

For the compound `O=C(O)CCC(F)(F)C(F)(F)C(F)(F)C(F)(F)C(F)(F)C(F)(F)C(F)(F)F`, the result was inactive.

For the compound `CNS(=O)(=O)C(F)(F)C(F)(F)C(F)(F)C(F)(F)C(F)(F)C(F)(F)C(F)(F)C(F)(F)F`, the half-maximal activity concentration (AC50) is 7.96 µM (active) and the outcome was inactive.

As for `OCC(O)CC(F)(F)C(F)(F)C(F)(F)C(F)(F)C(F)(F)C(F)(F)C(F)(F)C(F)(F)F` (stereo not given), the outcome was inactive.

Take `O=S(=O)(O)CCC(F)(F)C(F)(F)C(F)(F)C(F)(F)C(F)(F)C(F)(F)C(F)(F)C(F)(F)F`: the result was inactive.

Consider `C=CC(=O)OCC(F)(F)C(F)(F)C(F)(F)C(F)(F)C(F)(F)C(F)(F)C(F)(F)C(F)F`, for which the outcome was inactive.

As to `O=S(=O)(O)CCC(F)(F)C(F)(F)C(F)(F)C(F)(F)F`, the result was inactive.

Regarding `OC(O)C(F)(F)C(F)(F)F`, the result was inactive.

Turning to `O=C(O)C(F)(F)OC(F)(F)C(F)(F)OC(F)(F)C(F)(F)OC(F)(F)F`, the result was inactive.

`C=CC(=O)OCC(F)(F)C(F)(F)C(F)(F)COC(=O)C=C`: the outcome was inactive.

Consider `O=C(O)C(F)(F)C(F)(F)C(F)(F)C(F)(F)C(F)(F)C(F)(F)C(F)F`, for which the AC50 was 0.957 µM (active) and the result was inactive.

With `O=C(O)C(F)(F)C(F)(F)C(F)(F)OC(F)(F)F`, the result was inactive.

In the case of `O=S(=O)(OCC(F)(F)F)C(F)(F)C(F)(F)C(F)(F)C(F)(F)F`, the outcome was inactive.

In the case of `NCC(F)(F)C(F)(F)C(F)(F)C(F)(F)C(F)(F)C(F)(F)F`, the result was inactive.

For the compound `O=C(Cl)C(F)(F)C(F)(F)C(F)(F)C(F)(F)C(F)(F)C(F)(F)C(F)(F)F`, the outcome was inactive.

For the compound `FC(F)(F)C(F)(F)C(F)(F)C(F)(F)C(F)(F)C(F)(F)C(F)(F)CCI`, the outcome was inactive.
